TDP1 inh: blocks human tyrosyl-DNA phosphodiesterase 1; Potency, µM (top dose mostly 130 µM), actives largely listed as inhibitors; recombinant TDP1, AlphaScreen DNA substrate cleavage; 350,000 tested, 0.28% active; also: nearly all actives have a fitted effect of over 40% in size
Target sequence (Q9NUW8 whole entry, looked up): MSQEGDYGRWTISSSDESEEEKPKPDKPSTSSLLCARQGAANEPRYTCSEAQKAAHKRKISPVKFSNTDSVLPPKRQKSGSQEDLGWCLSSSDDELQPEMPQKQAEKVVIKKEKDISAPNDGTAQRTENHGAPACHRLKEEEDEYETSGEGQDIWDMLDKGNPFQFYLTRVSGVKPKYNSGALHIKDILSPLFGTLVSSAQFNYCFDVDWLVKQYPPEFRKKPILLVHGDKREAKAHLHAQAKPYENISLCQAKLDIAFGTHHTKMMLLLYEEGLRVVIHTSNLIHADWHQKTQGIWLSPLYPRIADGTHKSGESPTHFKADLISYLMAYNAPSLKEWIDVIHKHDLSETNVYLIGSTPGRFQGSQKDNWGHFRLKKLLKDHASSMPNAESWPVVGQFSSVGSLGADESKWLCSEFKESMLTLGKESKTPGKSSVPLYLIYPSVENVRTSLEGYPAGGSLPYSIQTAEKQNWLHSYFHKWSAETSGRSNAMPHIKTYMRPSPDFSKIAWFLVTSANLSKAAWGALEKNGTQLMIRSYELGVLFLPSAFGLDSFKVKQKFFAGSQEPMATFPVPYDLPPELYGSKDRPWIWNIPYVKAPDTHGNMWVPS
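Recombinant human Tdp1 (E. coli-expressed, 1 nM final) preincubated with compounds 15 min at room temperature, then 5'-biotin/3'-phosphotyrosine-FITC DNA substrate (15 nM final) added for 5 min. AlphaScreen beads (10 ug/ml final) added 10 min; cleavage lowers signal.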
Giardia kill: Giardia lamblia killing; Giardia lamblia trophozoite viability; activity change, % at 7.66 µM, hits read low; 340,000 tested, 0.15% active; AID 540267; in the data active = activity change below about -80%; inconclusive = between about -30% and that limit;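 also: parasites exposed to compound for two days anaerobically before the ATP read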
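Trophozoite viability was measured as ATP-dependent luminescence, read 15-30 min after reagent addition. Before that, parasites at 100 cells/well were exposed to compounds for 48 h, anaerobically, at 37 deg C.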
IL1B secr inh: inhibitors of inflammasome signaling (IL-1 beta secretion). THP-1 LPS/ATP IL-1B secretion, AlphaLISA, 16 h; hits give low values. activity change, % at 57.5 µM. 360,000 tested, 4.7% active. AID 743279; in the data active = activity change below about -50%; inconclusive = mostly about -30% to -49%
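Secreted IL-1B measured by AlphaLISA bead assay after 16 h compound exposure of THP-1 cells; compounds (final up to 57.5 uM) added 1 h before LPS (250 ng/mL) and ATP (1.25 mM) stimulation; lower signal means less secretion.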
DT40 TDP1 no CPT: qHTS for Inhibitors of human tyrosyl-DNA phosphodiesterase 1 (TDP1): qHTS in cells in absence of CPT; DT40 Tdp1-/- hTDP1 cells, no CPT, ATP luminescence, 48 h; Potency, µM (highest dose often 46.2 µM), actives largely listed as inhibitors; 420,000 tested, 15% active; also: nearly all actives have a fitted effect of over 55% in size
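Luminescent ATP content (CellTiter-Glo) served as the growth readout. Knockout chicken DT40 cells expressing human TDP1 were exposed to compounds without camptothecin for a minimum 48 hr at 37 °C.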
DT40 TDP1 CPT: DT40-hTDP1 cell growth loss with CPT; chicken DT40 Tdp1-/-;hTDP1 cells + 20 nM CPT, ATP luminescence, 48 h; Potency, µM (doses to about 46.2 µM), actives largely listed as inhibitors; 420,000 tested, 12% active; also: nearly all actives have a fitted effect of over 55% in size
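Cell growth measured by CellTiter-Glo luminescence after a minimum 48 h, 37 C compound exposure with 20 nM CPT in Tdp1-knockout DT40 cells stably expressing hTDP1, seeded 400/well; qHTS titration format.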
ELG1 repair inh: ELG1-dependent DNA repair inhibition | HEK293T ELG1-luciferase reporter, luminescence, 16 h; DNA damage induced by 5-fluorouridine | Potency, µM (series often up to 46.1 µM), usual class: inhibitors | 330,000 tested, 2.3% active; also: nearly all actives have a fitted effect of over 55% in size
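5-Fluorouridine DNA damage + compound/DMSO, 2,000 cells/well, 16 h, 37 °C/5% CO2. ONE-Glo, 30 min RT, luminescence. Readout = decrease in reporter signal.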
Numbers stand for hits; i = inactive; ? = inconclusive; nt = no result given; [ ] = another dose, or the depositor's remark. An excerpt weighted towards active compounds, which were near 19% of everything screened. Unless noted, calls follow the shape of the dose curve; as a rule, active = well fitted curve in the direction sought with a large enough effect; inconclusive = small, poorly fitted or top-dose-only effect, or another doubt; inactive = no such curve, though single readings can be large; an effect the other way counts as inactive or inconclusive.

SMILES | TDP1 inh | Giardia kill | IL1B secr inh | DT40 TDP1 no CPT | DT40 TDP1 CPT | ELG1 repair inh
CCc1ccc(CNC(=O)Cc2c(C(=O)O)c(C)cn2C)cc1 | i | nt | nt | i | i | nt
c1ccc(OCCCCn2cnc3ccccc32)cc1 | i | i | i | 18.4µM | ? | i
COc1cc(CNc2ccc3[nH]c(=O)[nH]c3c2)ccc1OCc1ccccc1Cl | nt | i | ? | ? | ? | i
COc1cccc(CN2C(=O)CN(C3CCCCC3)C(=O)C2c2ccc(F)cc2)c1 (centres undefined) | i | i | i | ? | ? | i
Cc1ccc(Cl)cc1N1CCN(C(=O)c2ccc(CS(=O)c3ccccc3)o2)CC1 (centres undefined) | i | nt | nt | 5.2µM | 2.6µM | nt
O=C(Nc1cc(S(=O)(=O)N2CCOCC2)ccc1O)c1ccc(S(=O)(=O)N2CCCCC2)cc1 | i | i | i | ? | ? | i
COc1cc(CNc2nc3ccccc3[nH]2)cc(OC)c1OC | i | i | i | ? | i | i
CC(=O)Nc1ccc(/C=C/c2ccnc3ccccc23)cc1[N+](=O)[O-] | nt | nt | nt | ? | 1.41µM | nt
Oc1ccc2ccccc2c1C=NC12CN3CCN(CN(C3)C1)C2 | i | i | i | ? | 13µM | i
Cc1ccc(C(=O)NC(=S)NCC2CCCO2)cc1Br (centres undefined) | i | i | i | 29.1µM | ? | ?
Cc1cc(-c2ccccc2)nc(SCc2ccc(C(=O)O)cc2)n1 | nt | i | i | i | i | i
COc1ccccc1CNC(=O)c1nnn(CC(=O)Nc2c(C)cccc2C)c1N | i | nt | nt | i | i | nt
CNc1ccc(Br)cc(C(=O)/C=C/c2ccc3c(c2)OCO3)c1=O | i | i | -100 | 18µM | 18µM | ?
CS(=O)(=O)NCCNc1ccc(C(F)(F)F)cc1[N+](=O)[O-] | i | i | i | i | i | i
OC(c1ccc(Cl)c(Cl)c1)c1ncc(-c2ccccc2C(F)(F)F)[nH]1 (centres undefined) | nt | nt | i | 18.4µM | ? | nt
COc1cc2ncc(S(=O)(=O)c3ccccc3)c(N3CCCC(C)C3)c2cc1OC (centres undefined) | nt | i | i | 11.6µM | ? | 18.3µM
O=C(N/N=C/c1c(O)ccc2ccccc12)C(=O)N1CCCC1 | nt | nt | i | ? | ? | nt
COc1cc(C(=O)NCCOc2cccc3cccnc23)cc(OC)c1OC | i | i | i | i | i | 8.2µM
Nc1ncc(S(=O)(=O)Nc2ccc(F)cc2F)cn1 | i | nt | nt | i | i | nt
Cc1cccnc1NC(=O)c1ccccc1NC(=O)C(C)(C)C | i | i | i | i | i | i
CC(C)(C)c1ccc(-c2ccc3c(c2)S(=O)(=O)c2ccccc2C3=O)cc1 | nt | i | i | 23.1µM | ? | nt
Cc1c(C(C)C)c(=O)n(-c2ccccc2)n1C | i | nt | nt | i | i | nt
CCOC(=O)COc1ccc(Br)cc1/C=C\c1[nH]c(=O)[nH]c(=O)c1[N+](=O)[O-] | i | i | i | 23.1µM | 23.1µM | i
COCCN(CCOC)c1nc(-c2ccc(Cl)cc2)nc2ccccc12 | nt | i | i | 13µM | 18µM | ?
COc1ccc(OC)c(NC(=O)c2c(NCc3ccc(C)o3)sc3c2CCCCC3)c1 | i | nt | nt | 7.31µM | 6.51µM | nt
SMILES | TDP1 inh | Giardia kill | IL1B secr inh | DT40 TDP1 no CPT | DT40 TDP1 CPT | ELG1 repair inh
Cc1ccc(OCCNS(=O)(=O)c2ccc(N3CCCC3=O)cc2)cc1C | i | i | i | 6.5µM | 6.5µM | ?
O=C(NC1CC(=O)N(c2cccc(F)c2)C1)c1ccc(Br)o1 (centres undefined) | i | nt | nt | i | ? | nt
CCOc1ccccc1C1C(C(=O)Nc2ccccc2OC)=C(C)Nc2nc3ccccc3n21 (centres undefined) | i | nt | nt | i | i | nt
C(=Nn1cnnc1)c1ccc2c(c1)CCC2 | nt | nt | i | i | i | nt
COc1cccc(C(=O)NN=C2CCCC2)c1 | i | i | i | i | i | i
O=c1c2c3c(sc2nc(NCCO)n1-c1ccccc1)CCCC3 | nt | i | i | 11.6µM | 6.51µM | ?
CCO[C@@H]1OC(C(=O)N2CCN(Cc3ccc4c(c3)OCO4)CC2)=C[C@H](C2CC2)[C@H]1CCCO | i | i | i | ? | ? | i
FC(F)(F)c1ccc(N2CCOCC2)c(Nc2nc3ccccc3n3cnnc23)c1 | i | i | -61 | ? | ? | ?
CCNC(=S)NNC(=O)c1cc(-c2ccc(OC)cc2)nc2ccccc12 | i | ? | i | 4.11µM | 3.66µM | ?
C/C(O)=C(/C=NCC(=O)O)C(=O)Nc1nccs1 | i | i | i | i | i | i
CCC(C)[C@H](NC(=O)N1CCn2c1nc1ccccc12)C(=O)NCc1ccccc1 (some centres undefined) | i | i | i | ? | ? | i
COCc1nnc(NC(=O)C2CCN(C(=O)c3ccccc3)CC2)s1 | nt | i | nt | i | i | nt
CSc1ccccc1OCc1cc(C(=O)NCCN2CCCc3ccccc32)no1 | i | i | i | 15µM | ? | ?
COc1ccc(C(=O)C(CCCCC(CN(C)C)C(=O)c2ccc(OC)cc2)CN(C)C)cc1 (centres undefined) | i | i | i | 5.8µM | 21µM | i
Cc1cc(=O)[nH]c(SCC(=O)N2CCCC(C)C2)n1 (centres undefined) | nt | i | i | i | i | i
Cn1nc(C(C)(C)C)c([N+](=O)[O-])c1C(=O)Nc1ccc(Br)cc1 | i | i | i | 23µM | ? | ?
CCOC(=O)C1(Cc2ccccc2)CCN(Cc2ccc3cc(NC(C)=O)ccc3n2)CC1 | nt | i | ? | ? | i | i
CCOC(=O)c1cc(-c2ccc(OC)cc2)n(CCC(=O)NCCN2CCC(C)CC2)c1C | i | i | ? | ? | ? | i
Cc1cccc(C(=O)N[C@H](C(=O)Nc2ccc(C)c(S(=O)(=O)N(C)C)c2)C(C)C)c1 | i | i | i | 15µM | ? | ?
O=C1N[C@@H](Cc2ccccc2)COC(=O)[C@H](Cc2ccc(F)cc2)CC/C=C/C[C@H]1CC(=O)N(CCO)Cc1ccccc1 | i | i | ? | ? | ? | ?
CC(C)CN(C[C@@H](OP(=O)(O)O)[C@H](Cc1ccccc1)NC(=O)O[C@H]1CCOC1)S(=O)(=O)c1ccc(N)cc1 | nt | nt | nt | i | i | nt
C=CCn1c(C)cc(C(=O)COc2ccc(C)nc2[N+](=O)[O-])c1C | i | ? | i | 21µM | ? | ?
Clc1ncc(CN2CCN(c3ccccc3)CC2)s1 | i | i | i | i | i | i
S=C1NC[C@H](c2ccccc2)N1CC1CCCCC1 | i | i | i | 23µM | 21µM | i
COc1ccc2[nH]c(=O)c(CN(Cc3ccc(C)cc3)Cc3nnnn3CC3CCCO3)cc2c1 (centres undefined) | i | i | i | ? | ? | ?
Cc1cc(C)n(-c2nc(SCC(=O)NCC3CCCO3)c3c4c(sc3n2)CCCC4)n1 (centres undefined) | i | nt | nt | nt | nt | i
Cc1cnc(NC(=O)CCc2ccccc2)s1 | nt | i | i | 8.2µM | 16µM | ?
Cn1ccc2c(N3c4ccccc4CCc4ccccc43)cc3c(c21)C1CCC3O1 (centres undefined) | nt | nt | i | 21µM | 23µM | nt
COc1ccc(/C=C/C(=O)CCC(=O)O)cc1 | i | i | i | i | i | ?

Bioassay records deposited in PubChem BioAssay by National Center for Advancing Translational Sciences (NCATS).
